Assay results from the supplement of paper PMC9262897, “Low-cost anti-mycobacterial drug discovery using engineered E. coli” (Nature Communications, 2022).
Structures can show the parent of a compound that is named as a salt. ± gives the standard deviation of the averaged measurements.

Assays:
Assay in all cases: growth (OD600 after 10 h); higher = more growth (less inhibition)
[1] = system: E. coli TESEC Alr+ wild-type control; settings: compound 0.1 mM; raw OD600 reference: median of DMSO wells 0.241, cell-free background 0.041
Protocol: (§1)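 TESEC Mtb Alr E. coli, or the Alr+ wild-type control, in 384-well plates with Prestwick library compounds at 0.1 mM and 1% DMSO, across arabinose induction levels of 1E3 to 1E7 nM. Growth is read as OD600 after 10 h at 37 °C in triplicate biological replicates.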

E. coli TESEC Mtb Alr [2] = settings: compound 0.1 mM
Protocol: as §1

E. coli TESEC Mtb Asd = settings: compound 0.1 mM
Protocol: (§2)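 TESEC E. coli strains in which the native enzyme is deleted and replaced by arabinose-inducible Mtb Asd, DapB, CysH or TrpD, each grown in its selective medium. Strains were screened against the Prestwick library at 0.1 mM and 1% DMSO in 384-well format at low and high arabinose induction. Growth is read as OD600 after 10 h in triplicate.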

E. coli TESEC Mtb DapB = settings: compound 0.1 mM
Protocol: as §2

E. coli TESEC Mtb Alr [3] = settings: compound 0.1 mM; remark: listed apart in the source
Protocol: (§3)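 TESEC Mtb Alr E. coli (ΔaraC ΔtolC ΔentC Δalr ΔdadX, arabinose-inducible Mtb Alr) or the Alr+ wild-type control strain, grown in defined M9-fructose medium without D-alanine in 96-well plates with Prestwick library compounds at 0.1 mM and 1% DMSO. Low Alr induction is 0.1 µM arabinose and high induction is 10 mM arabinose.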

[4] = system: E. coli TESEC Alr+ wild-type control; settings: compound 0.1 mM; raw OD600 reference: median of DMSO wells 0.49, cell-free background 0.052
Protocol: as §3

[5] = arabinose 1000 nM, raw OD600 reference: median of DMSO wells 0.294, cell-free background 0.041
[6] = arabinose 10000 nM, raw OD600 reference: median of DMSO wells 0.264, cell-free background 0.041
[7] = arabinose 100000 nM, raw OD600 reference: median of DMSO wells 0.201, cell-free background 0.041
[8] = arabinose 1000000 nM, raw OD600 reference: median of DMSO wells 0.193, cell-free background 0.041
[9] = arabinose 10000000 nM, raw OD600 reference: median of DMSO wells 0.146, cell-free background 0.041
[10] = arabinose induction (level): High, raw OD600 reference: median of DMSO wells 0.331, cell-free background 0.041
[11] = arabinose induction (level): Low, raw OD600 reference: median of DMSO wells 0.417, cell-free background 0.041
[12] = arabinose induction (level): High, raw OD600 reference: median of DMSO wells […], cell-free background 0.041
[13] = arabinose induction (level): Low, raw OD600 reference: median of DMSO wells 0.227, cell-free background 0.041
[14] = arabinose 100 nM, raw OD600 reference: median of DMSO wells 0.413, cell-free background 0.052
[15] = arabinose 10000000 nM, raw OD600 reference: median of DMSO wells […], cell-free background 0.052

O=C1[C@H](CC[C@H](O)c2ccc(F)cc2)[C@@H](c2ccc(O)cc2)N1c1ccc(F)cc1 [Ezetimibe]
growth [1]: 0.0438 ± 0.00074 | growth (E. coli TESEC Mtb Alr [2]; [5]): 0.0482 ± 0.0028 | growth (E. coli TESEC Mtb Alr [2]; [6]): 0.046 ± 0.00091 | growth (E. coli TESEC Mtb Alr [2]; [7]): 0.0462 ± 0.0037 | growth (E. coli TESEC Mtb Alr [2]; [8]): 0.0477 ± 0.004 | growth (E. coli TESEC Mtb Alr [2]; [9]): 0.0501 ± 0.0032 | growth (E. coli TESEC Mtb Asd; [10]): 0.101 ± 0.082 | growth (E. coli TESEC Mtb Asd; [11]): 0.0479 ± 0.0012 | growth (E. coli TESEC Mtb DapB; [12]): 0.0503 ± 0.003 | growth (E. coli TESEC Mtb DapB; [13]): 0.04873 ± 0.00038 | growth (E. coli TESEC Mtb Alr [3]; [14]): 0.0636 ± 0.0051 | growth (E. coli TESEC Mtb Alr [3]; [15]): 0.061 ± 0.01

CN1C(=O)CC(c2ccccc2)C1=O (configuration not stated) [Phensuximide]
growth [1]: 0.244 ± 0.0072 | growth (E. coli TESEC Mtb Alr [2]; [5]): 0.299 ± 0.0059 | growth (E. coli TESEC Mtb Alr [2]; [6]): 0.281 ± 0.0045 | growth (E. coli TESEC Mtb Alr [2]; [7]): 0.183 ± 0.022 | growth (E. coli TESEC Mtb Alr [2]; [8]): 0.231 ± 0.02 | growth (E. coli TESEC Mtb Alr [2]; [9]): 0.138 ± 0.011 | growth (E. coli TESEC Mtb Asd; [10]): 0.338 ± 0.022 | growth (E. coli TESEC Mtb Asd; [11]): 0.401 ± 0.035 | growth (E. coli TESEC Mtb DapB; [12]): 0.174 ± 0.0062 | growth (E. coli TESEC Mtb DapB; [13]): 0.219 ± 0.015 | growth [4]: 0.544 ± 0.076 | growth (E. coli TESEC Mtb Alr [3]; [14]): 0.431 ± 0.015 | growth (E. coli TESEC Mtb Alr [3]; [15]): 0.357 ± 0.0052

CC(C)(C)C(=O)OCOC(=O)[C@@H]1N2C(=O)[C@@H](/N=C/N3CCCCCC3)[C@H]2SC1(C)C [Pivmecillinam hydrochloride]
growth [1]: 0.184 ± 0.0062 | growth (E. coli TESEC Mtb Alr [2]; [5]): 0.249 ± 0.0036 | growth (E. coli TESEC Mtb Alr [2]; [6]): 0.282 ± 0.0063 | growth (E. coli TESEC Mtb Alr [2]; [7]): 0.326 ± 0.0058 | growth (E. coli TESEC Mtb Alr [2]; [8]): 0.191 ± 0.016 | growth (E. coli TESEC Mtb Alr [2]; [9]): 0.191 ± 0.021 | growth (E. coli TESEC Mtb Asd; [10]): 0.323 ± 0.028 | growth (E. coli TESEC Mtb Asd; [11]): 0.363 ± 0.022 | growth (E. coli TESEC Mtb DapB; [12]): 0.218 ± 0.022 | growth (E. coli TESEC Mtb DapB; [13]): 0.222 ± 0.024 | growth [4]: 0.509 ± 0.096 | growth (E. coli TESEC Mtb Alr [3]; [14]): 0.4196 ± 0.0028 | growth (E. coli TESEC Mtb Alr [3]; [15]): 0.344 ± 0.012

NCCC[C@H](N)CC(=O)N[C@H]1CNC(=O)[C@H]([C@H]2C[C@H](O)NC(N)=N2)NC(=O)/C(=C/NC(N)=O)NC(=O)[C@H](CO)NC(=O)[C@H](CO)NC1=O [Viomycin sulfate]
growth [1]: 0.178 ± 0.011 | growth (E. coli TESEC Mtb Alr [2]; [5]): 0.251 ± 0.012 | growth (E. coli TESEC Mtb Alr [2]; [6]): 0.1314 ± 0.0004 | growth (E. coli TESEC Mtb Alr [2]; [7]): 0.138 ± 0.0014 | growth (E. coli TESEC Mtb Alr [2]; [8]): 0.112 ± 0.0031 | growth (E. coli TESEC Mtb Alr [2]; [9]): 0.143 ± 0.0015 | growth (E. coli TESEC Mtb Asd; [10]): 0.281 ± 0.032 | growth (E. coli TESEC Mtb Asd; [11]): 0.268 ± 0.016 | growth (E. coli TESEC Mtb DapB; [12]): 0.169 ± 0.0056 | growth (E. coli TESEC Mtb DapB; [13]): 0.226 ± 0.031 | growth [4]: 0.193 ± 0.13 | growth (E. coli TESEC Mtb Alr [3]; [14]): 0.226 ± 0.14 | growth (E. coli TESEC Mtb Alr [3]; [15]): 0.0681 ± 0.0071

C[C@]12CC[C@H]3C(=CCc4cc(O)ccc43)[C@@H]1CCC2=O [Equilin]
growth [1]: 0.126 ± 0.0019 | growth (E. coli TESEC Mtb Alr [2]; [5]): 0.17 ± 0.0095 | growth (E. coli TESEC Mtb Alr [2]; [6]): 0.226 ± 0.0079 | growth (E. coli TESEC Mtb Alr [2]; [7]): 0.154 ± 0.0054 | growth (E. coli TESEC Mtb Alr [2]; [8]): 0.0878 ± 0.0015 | growth (E. coli TESEC Mtb Alr [2]; [9]): 0.125 ± 0.0018 | growth (E. coli TESEC Mtb Asd; [10]): 0.159 ± 0.0023 | growth (E. coli TESEC Mtb Asd; [11]): 0.258 ± 0.044 | growth (E. coli TESEC Mtb DapB; [12]): 0.174 ± 0.0089 | growth (E. coli TESEC Mtb DapB; [13]): 0.183 ± 0.017 | growth (E. coli TESEC Mtb Alr [3]; [14]): 0.388 ± 0.0096 | growth (E. coli TESEC Mtb Alr [3]; [15]): 0.163 ± 0.0075

Nc1nc2c(ncn2COC(CO)CO)c(=O)[nH]1 [Ganciclovir]
growth [1]: 0.236 ± 0.0046 | growth (E. coli TESEC Mtb Alr [2]; [5]): 0.283 ± 0.0092 | growth (E. coli TESEC Mtb Alr [2]; [6]): 0.2718 ± 0.0013 | growth (E. coli TESEC Mtb Alr [2]; [7]): 0.202 ± 0.023 | growth (E. coli TESEC Mtb Alr [2]; [8]): 0.183 ± 0.003 | growth (E. coli TESEC Mtb Alr [2]; [9]): 0.136 ± 0.0066 | growth (E. coli TESEC Mtb Asd; [10]): 0.314 ± 0.011 | growth (E. coli TESEC Mtb Asd; [11]): 0.411 ± 0.019 | growth (E. coli TESEC Mtb DapB; [12]): 0.21 ± 0.023 | growth (E. coli TESEC Mtb DapB; [13]): 0.245 ± 0.013 | growth [4]: 0.473 ± 0.057 | growth (E. coli TESEC Mtb Alr [3]; [14]): 0.417 ± 0.016 | growth (E. coli TESEC Mtb Alr [3]; [15]): 0.365 ± 0.0063

CC(=O)c1ccc(S(=O)(=O)NC(=O)NC2CCCCC2)cc1 [Acetohexamide]
growth [1]: 0.253 ± 0.0047 | growth (E. coli TESEC Mtb Alr [2]; [5]): 0.284 ± 0.0099 | growth (E. coli TESEC Mtb Alr [2]; [6]): 0.242 ± 0.0032 | growth (E. coli TESEC Mtb Alr [2]; [7]): 0.191 ± 0.024 | growth (E. coli TESEC Mtb Alr [2]; [8]): 0.162 ± 0.0024 | growth (E. coli TESEC Mtb Alr [2]; [9]): 0.156 ± 0.0038 | growth (E. coli TESEC Mtb Asd; [10]): 0.268 ± 0.082 | growth (E. coli TESEC Mtb Asd; [11]): 0.455 ± 0.029 | growth (E. coli TESEC Mtb DapB; [12]): 0.19 ± 0.0083 | growth (E. coli TESEC Mtb DapB; [13]): 0.232 ± 0.024 | growth [4]: 0.526 ± 0.01 | growth (E. coli TESEC Mtb Alr [3]; [14]): 0.405 ± 0.0044 | growth (E. coli TESEC Mtb Alr [3]; [15]): 0.316 ± 0.0099

NC[C@@H]1O[C@H](O[C@H]2[C@@H](O)[C@H](O[C@@H]3[C@@H](O)[C@H](N)C[C@H](N)[C@H]3O[C@H]3O[C@H](CN)[C@@H](O)[C@H](O)[C@H]3N)O[C@@H]2CO)[C@H](N)[C@@H](O)[C@@H]1O [Neomycin sulfate]
growth [1]: 0.249 ± 0.0054 | growth (E. coli TESEC Mtb Alr [2]; [5]): 0.305 ± 0.009 | growth (E. coli TESEC Mtb Alr [2]; [6]): 0.287 ± 0.0035 | growth (E. coli TESEC Mtb Alr [2]; [7]): 0.219 ± 0.015 | growth (E. coli TESEC Mtb Alr [2]; [8]): 0.19 ± 0.005 | growth (E. coli TESEC Mtb Alr [2]; [9]): 0.163 ± 0.0028 | growth (E. coli TESEC Mtb Asd; [10]): 0.271 ± 0.043 | growth (E. coli TESEC Mtb Asd; [11]): 0.389 ± 0.021 | growth (E. coli TESEC Mtb DapB; [12]): 0.187 ± 0.018 | growth (E. coli TESEC Mtb DapB; [13]): 0.245 ± 0.041 | growth [4]: 0.453 ± 0.037 | growth (E. coli TESEC Mtb Alr [3]; [14]): 0.4232 ± 0.0036 | growth (E. coli TESEC Mtb Alr [3]; [15]): 0.343 ± 0.013
